LMNA splice mod: LMNA splicing modulation. Potency, µM (doses to about 46.1 µM), usual class: inhibitors. hit rate 0.01% among 200,000. HeLa LMNA splicing GFP/RFP minigene ratio, 48 h; active = well fitted inhibition curve with a large enough effect in the signal ratio, with a control signal flat, not every such curve was filed as active; inconclusive = small, poorly fitted or top-dose-only effect, or effect the other way, or a change in a side signal; the % refers to the signal ratio
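S3 HeLa cells stably expressing lamin A-EGFP splicing minigene plus DsRed2, 600 cells/well, 48 h compound exposure at 37C. Laser-scanning cytometry; analysed as GFP (500-530 nm)/RFP (575-640 nm) total intensity ratio; 0.5% DMSO vehicle.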
ALDH1A1 block: blocks purified human ALDH1A1 activity | hit rate 7.3% among 220,000 | P00352 | Purified ALDH1A1, NADH fluorescence, propionaldehyde substrate | Potency, µM (titrated, usually from 75.3 µM), hits mostly inhibitors; active = well fitted inhibition curve with a large enough effect, not every such curve was filed as active; inconclusive = small, poorly fitted or top-dose-only effect, or another doubt; inactive = no such curve, though single readings can be large or run the other way
Target sequence (P00352 whole entry, looked up): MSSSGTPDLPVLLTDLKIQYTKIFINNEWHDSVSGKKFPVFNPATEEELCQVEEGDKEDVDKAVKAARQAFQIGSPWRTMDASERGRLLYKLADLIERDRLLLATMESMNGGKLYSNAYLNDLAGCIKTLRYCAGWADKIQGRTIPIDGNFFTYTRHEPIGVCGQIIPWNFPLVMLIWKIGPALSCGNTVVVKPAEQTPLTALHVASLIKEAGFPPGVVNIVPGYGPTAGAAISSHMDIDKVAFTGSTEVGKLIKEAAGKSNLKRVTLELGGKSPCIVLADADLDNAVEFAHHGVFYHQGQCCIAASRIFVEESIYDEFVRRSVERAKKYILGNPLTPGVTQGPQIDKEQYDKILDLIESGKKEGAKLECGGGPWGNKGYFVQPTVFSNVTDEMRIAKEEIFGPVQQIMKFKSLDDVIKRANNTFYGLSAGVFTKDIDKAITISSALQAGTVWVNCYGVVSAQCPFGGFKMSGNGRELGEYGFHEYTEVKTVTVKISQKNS
Luc counter: Kinase-Glo luciferase inhibition (counter-screen). Kinase-Glo luciferase, ATP luminescence, 8 min. Potency, µM (titrated, usually from 38.3 µM), most hits filed as inhibitors. hit rate 0.28% among 200,000. AID 1379; note: nearly all actives have a fitted effect of over 60% in size
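Inhibition of Kinase-Glo luciferase light generation was assessed at 10 uM ATP in pH 7.2 imidazole buffer, with luminescence measured after eight minutes at ambient temperature.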
HPGD block: blocks human HPGD enzyme activity. P15428. purified HPGD, NADH fluorescence kinetic, PGE2 substrate. Potency, µM, actives largely listed as inhibitors. hit rate 4.3% among 150,000. AID 894; active = well fitted inhibition curve with a large enough effect, not every such curve was filed as active; inconclusive = small, poorly fitted or top-dose-only effect, or another doubt; inactive = no such curve, though single readings can be large or run the other way
Target sequence (P15428 whole entry, looked up): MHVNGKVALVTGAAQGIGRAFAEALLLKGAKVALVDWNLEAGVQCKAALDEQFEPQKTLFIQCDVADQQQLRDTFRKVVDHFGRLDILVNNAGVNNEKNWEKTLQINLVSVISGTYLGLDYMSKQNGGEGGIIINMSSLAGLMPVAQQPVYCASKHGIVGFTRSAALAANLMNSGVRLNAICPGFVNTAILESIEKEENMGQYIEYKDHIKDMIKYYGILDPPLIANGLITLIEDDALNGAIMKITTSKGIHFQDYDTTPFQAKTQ
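20 nM HPGD preincubated 15 min at room temperature with compound in 50 mM Tris-HCl pH 8, 0.01% Tween 20. Started with 1 mM NAD+ and 30 uM prostaglandin E2; NADH fluorescence (360/450 nm) read 5 times over 30-s intervals, last minus first.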
IMPase Li cell: membrane-permeable IMPase blocker, potentiated with lithium | CHO-M1 cells, IP1 TR-FRET (IP-One), carbachol + lithium | Potency, µM (top dose mostly 59.4 µM), most hits filed as inhibitors | hit rate 0.35% among 210,000 | AID 1457;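 note: IP1 builds up when IMPase is blocked and the TR-FRET signal falls; nearly all actives have a fitted effect of over 50% in size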
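CHO-M1, 2000 cells/well, 16–30 h culture; cpd + low Li+, 30 min 37C; lysis with d2-IP1/Eu-anti-IP1 Ab, 10 min RT; TR-FRET 665/620 ratio and 620 channel; AC50 via Hill.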
Of the large screens only hits and unclear results are named; the others gave an inactive call; ! = repeats disagree. Only some compounds are listed: those with a hit (about 9% of all), similar ones and a draw of the others. Unless noted, calls come from the whole dose curve; as a rule, active = well fitted curve in the direction sought with a large enough effect; inconclusive = small, poorly fitted or top-dose-only effect, or another doubt; inactive = no such curve, though single readings can be large; an effect the other way counts as inactive or inconclusive.

CCCCNC(=O)CSc1nc(CCC)nc2ccccc12	none (no result: LMNA splice mod, HPGD block)
O=C(Nc1ccon1)c1ccc2c(c1)OCO2	HPGD block 18µM, IMPase Li cell inconclusive
COc1cc2c3nnc(-c4ccccc4)c-3cn(Cc3ccc(F)cc3)c2cc1OC	ALDH1A1 block inconclusive (no result: LMNA splice mod, HPGD block)
CCOC(=O)N/N=C/C=C/c1ccccc1[N+](=O)[O-]	ALDH1A1 block 10µM (no result: HPGD block)
COc1cc(/C=N/NC(=S)Nc2cccc(C(=O)O)c2)cc(OC)c1OC	LMNA splice mod inconclusive, ALDH1A1 block 14µM
Cc1ccccc1NC(=O)c1cc(C(=O)c2cc(Cl)ccc2O)cn(-c2ccccc2C)c1=O	LMNA splice mod inconclusive, HPGD block 10µM
CCCOc1cccc(C(=O)NC(=S)Nc2cccc(NC(=O)c3ccccc3Cl)c2)c1	ALDH1A1 block 13µM
CCC1=C2CC[C@H]3C(=O)N(c4ccccc4)C(=O)[C@H]3[C@H]2[C@@]2(C)C(=O)N(CC(=O)OC)C(=O)N2C1=O	none (no result: LMNA splice mod)
O=[N+]([O-])c1ccc(N2CCN(C(=S)NCc3ccc(Cl)cc3)CC2)cc1	ALDH1A1 block 11µM (no result: LMNA splice mod, Luc counter, HPGD block)
COCC(=O)Nc1ccc(Nc2ccccc2)cc1	HPGD block inconclusive
CCCCc1cc(=O)oc2cc(C)cc(O)c12	ALDH1A1 block 8.9µM
COc1ccc(-n2c(COc3ccc4c(c3)OCO4)nnc2SCC(=O)O)cc1	ALDH1A1 block 2.51µM (no result: LMNA splice mod, HPGD block)
C/C(=N/OC(=O)c1ccccc1)c1oc(C)nc1C	none (no result: LMNA splice mod, Luc counter, HPGD block, IMPase Li cell)
CCCN1C(=O)SC(CC(=O)Nc2ccc(C)cc2)C1=O (centres undefined)	ALDH1A1 block 22µM
COc1cc(C)cc(OC)c1/C=C\C(=O)O	none (no result: LMNA splice mod)
S=c1nn[nH]n1C12CC3CC(CC(C3)C1)C2	ALDH1A1 block 2.82µM, HPGD block inconclusive
O=C(COC(=O)c1ccc2c(c1)OCCO2)Nc1cccc(S(=O)(=O)N2CCOCC2)c1	none (no result: HPGD block)
CSc1ccc(S(=O)(=O)Nc2ccc(OCC(=O)N3CCOCC3)cc2)cc1	ALDH1A1 block 13µM (no result: HPGD block)
CCN1CCCC1CNC(=O)c1csc2c1CCCC2 (centres undefined)	none
CN1/C(=C\C(=O)Nc2ccc(Br)cc2)C(C)(C)c2ccccc21	LMNA splice mod inconclusive, ALDH1A1 block inconclusive
Cc1cc(Cl)ccc1OCC(=O)N1CCN(c2ncccn2)CC1	LMNA splice mod inconclusive (no result: HPGD block)
COc1ccc(C(=O)NNC(=O)C(=O)NC(C)c2ccccc2)cc1OC (centres undefined)	none (no result: LMNA splice mod, HPGD block)
Nc1ccc(C(=O)N2CCCC2)cc1	HPGD block 28µM
Cc1ccc(OCCC(=O)OCC(=O)N2c3ccccc3CC2C)cc1 (centres undefined)	none
CCN1C(=O)/C(=C/c2cc(C)n(C)c2C)SC1=Nc1ccc(OC)cc1	ALDH1A1 block 1.3µM
CCN1C(=O)/C(=C/c2ccc(C)s2)SC1=Nc1ccc(OC)cc1	LMNA splice mod inconclusive, ALDH1A1 block inconclusive
COc1ccc(OCC(=O)N/N=C(\C)CC(=O)Nc2ccc(OC)cc2[N+](=O)[O-])cc1	LMNA splice mod inconclusive, ALDH1A1 block 20µM (no result: HPGD block)
O=C1CN(CC(=O)N2CCOCC2)c2ccccc2O1	ALDH1A1 block 9.5µM
O=c1c2ccccc2nc(N/N=C/c2ccc(O)cc2)n1O	ALDH1A1 block 10µM, Luc counter 11µM, HPGD block 13µM
CN(C(=O)COC(=O)CNC(=O)C12CC3CC(CC(C3)C1)C2)C1CCS(=O)(=O)C1 (centres undefined)	none
Cc1ccc(S(=O)(=O)Oc2ccc(/C=C(/NC(=O)c3ccccc3)C(=O)Nc3ccccc3)cc2)cc1	ALDH1A1 block inconclusive, HPGD block inconclusive
Cc1ccc(SCc2[nH]nc3c2C2(C(=O)Nc4ccc(F)cc42)C(C#N)=C(N)O3)cc1 (centres undefined)	LMNA splice mod inconclusive, ALDH1A1 block 2.2µM
COc1ccc(-c2cnn3c(N)c(S(=O)(=O)c4ccccc4)cnc23)cc1	HPGD block 20µM
C=CCn1c(SCC(=O)O)nc2sc(CC)cc2c1=O	ALDH1A1 block inconclusive (no result: LMNA splice mod, HPGD block)
O=C(NCC1CCCO1)c1ccc2c(c1)C(=O)N(C1CCCCC1)C2=O (centres undefined)	ALDH1A1 block 8.9µM
O=C(c1ccc(-n2cnnn2)cc1)N1CCCCC1	ALDH1A1 block inconclusive, HPGD block 16µM
COc1ccc2[nH]c(C)c(C(=O)CN3CCc4cc(OC)c(OC)cc4C3)c2c1	ALDH1A1 block 10µM (no result: Luc counter, HPGD block, IMPase Li cell)
O=C(CC1Sc2ncnn2C1=O)Nc1ccccc1 (centres undefined)	ALDH1A1 block 2µM, HPGD block 16µM
COc1ccc(-n2sc3c(c2=S)-c2cc(OC)ccc2NC3(C)C)cc1	LMNA splice mod inconclusive, ALDH1A1 block 32µM
O=C(/C=C/c1ccc(Cl)cc1Cl)N(Cc1ccccc1)C1CCS(=O)(=O)C1 (centres undefined)	ALDH1A1 block 2.2µM
COc1ccc(C)cc1-n1nnnc1SCC(=O)Nc1cccnc1Cl	LMNA splice mod inconclusive, ALDH1A1 block inconclusive
Cc1cc(C)cc(-n2cnc3cc(C(=O)O)ccc32)c1	HPGD block 16µM
COc1ccccc1CNC(=O)C(C)NS(=O)(=O)c1ccc(Br)cc1 (centres undefined)	ALDH1A1 block 28µM
CCOC(=O)c1nnn(-c2nonc2-n2cccc2)c1CN1CCCCC1	none
O=C1NCCN/C1=C\C(=O)c1ccc(Cl)cc1	none (no result: LMNA splice mod, Luc counter, HPGD block, IMPase Li cell)
O=C(Nc1ccc2c(c1)CCC2)C1CCCO1 (centres undefined)	HPGD block 17.8µM
COCCOC(=O)c1c(C)n(C)c2ccc(OC(=O)C3CC3)cc12	ALDH1A1 block 10µM
COC(=O)CC1C(C)(C)C(O)C2CC3=C4C=C(OC)OC(c5ccoc5)[C@]4(C)CCC3[C@@]1(C)C2=O (some centres undefined)	none (no result: LMNA splice mod)
COCCCn1c(SCC(=O)n2c(C)c(C)c3ccccc32)nnc1-c1ccoc1C	ALDH1A1 block 25µM
COc1ccc2[nH]c(=O)c(CN(CCc3ccccc3)Cc3nnnn3CC3CCCO3)cc2c1 (centres undefined)	ALDH1A1 block inconclusive, HPGD block inconclusive
COc1ccc(C(NC(=O)c2ccc(F)cc2)c2ccccc2)cc1 (centres undefined)	ALDH1A1 block 22µM (no result: Luc counter, HPGD block, IMPase Li cell)
CCC(CC)C(=O)OCc1cc(=O)n2nc(C3CC3)sc2n1	none (no result: ALDH1A1 block, Luc counter, HPGD block, IMPase Li cell)
CCOC(=O)C1CCC(CN(Cc2ccc(OC)cc2)S(=O)(=O)c2ccc(C)cc2)CC1 (centres undefined)	none (no result: ALDH1A1 block, Luc counter, HPGD block, IMPase Li cell)
CCCCCn1c(CN2CCN(c3cc(Cl)ccc3C)CC2)nc2c1c(=O)[nH]c(=O)n2C	LMNA splice mod inconclusive, ALDH1A1 block 14µM
COc1ccc(OCc2nnc(SCC(=O)NNC(=O)c3ccc(C)cc3)n2C)cc1	none
